Test results from PubChem BioAssay (NCATS).
Results filed as inconclusive are left out. Activity calls are given as the source filed them. Calls come from the whole dose curve; as a rule, active = well fitted curve in the direction sought with a large enough effect; inconclusive = small, poorly fitted or top-dose-only effect, or another doubt; inactive = no such curve, though single readings can be large; an effect the other way counts as inactive or inconclusive.

Test: Quantitative High-Throughput drug screen in 47 multiple myeloma cell lines against the NCATS MIPE library collection: KHM11_PLB cell viability assay (AID 1918962)
Conditions: KHM11 myeloma cell viability, CellTiter-Glo ATP luminescence, 48 h; series mostly up to 45.8 µM
How it was run: (§1)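 Myeloma cell lines, 500 cells per well, exposed to MIPE 4.0 library compounds for 48 h at 37C, 5% CO2. Viability from ATP by CellTiter-Glo luminescence; normalised to DMSO (100%) and media-only (0%) wells.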
Note: nearly all actives have a fitted effect of over 35% in size.
Potency is the fitted concentration of half-maximal effect.

SMILES | Potency
COc1cccc(-c2ccc(NC(=O)C3=C(C(=O)O)CCC3)c(F)c2)c1 | inactive
Nc1nccc(Oc2ccc(NC(=O)c3c[nH]cc(-c4ccc(F)cc4)c3=O)cc2F)c1Cl | 18.7 µM (active)
Clc1cccc(-c2nnnn2Cc2cccnc2)c1Cl | inactive
CNC(=O)c1ccc(-c2cnc3ncc(Cc4ccc5ncccc5c4)n3n2)cc1F | inactive
CCNC(=O)Nc1ccc2ncc(Nc3ccc(C)cc3)nc2n1 | 3.72 µM (active)
COc1ccc2c(c1)CC[C@@H](CN(C)CC(=O)O)[C@H]2c1ccccc1 | 0.662 µM (active)
NC(=O)c1c(OCc2c(F)cc(Br)cc2F)nsc1NC(=O)NCCCCN1CCCC1 | 9.35 µM (active)
C=CC(=O)Nc1cccc(Oc2nc(Nc3ccc(N4CCN(C)CC4)cc3)ncc2Cl)c1 | 16.6 µM (active)
OCc1ccc(-c2ccc(-c3ccc(CO)s3)o2)s1 | 6.62 µM (active)
Clc1ccc2ncc(-c3cccc(NC4CNC4)n3)n2c1 | 8.33 µM (active)
CC1(C)CCC(c2ccc(Cl)cc2)=C(CN2CCN(c3ccc(C(=O)NS(=O)(=O)c4ccc(N[C@H](CCN5CCOCC5)CSc5ccccc5)c(S(=O)(=O)C(F)(F)F)c4)cc3)CC2)C1 | 6.62 µM (active)
Clc1cccc(-n2nnnc2NCc2ccccc2Oc2ccccn2)c1Cl | inactive
COc1cc2c(Nc3ccc(NC(=O)c4ccccc4)cc3)ncnc2cc1OCCCN1CCOCC1 | 8.33 µM (active)
NCC(=O)Nc1ccc(-n2nc(C(F)(F)F)cc2-c2ccc3c(ccc4ccccc43)c2)cc1 | 26.4 µM (active)
C[C@]1(CO)CN(c2cc(C(=O)Nc3ccc4c(c3)-c3c(c(C(N)=O)nn3-c3ccc(F)cc3)CC4)c(Cl)cn2)C[C@@]1(C)CO | 4.18 µM (active)
NC1(Cc2ccc(Cl)cc2)CCN(c2ncnc3[nH]ccc23)CC1 | 2.96 µM (active)

Test: Quantitative High-Throughput drug screen in 47 multiple myeloma cell lines against the NCATS MIPE library collection: JIM3_ECACC cell viability assay (AID 1918963)
Conditions: JIM3 myeloma viability, CellTiter-Glo ATP, 48 h; series mostly up to 45.8 µM
How it was run: as §1

SMILES | Potency
Cc1cc(Nc2nc(N[C@@H](C)c3ccc(F)cc3)c(C#N)cc2F)n[nH]1 | 3.72 µM (active)
COc1cccc(-c2ccc(NC(=O)C3=C(C(=O)O)CCC3)c(F)c2)c1 | 23.5 µM (active)
CC(C)Nc1cc(C(F)(F)F)cc2nc(NC(=O)c3cccnc3)nn12 | inactive
CC(C)c1cc(-c2n[nH]c(=O)n2-c2ccc3c(ccn3C)c2)c(O)cc1O | 0.0264 µM (active)
Nc1nccc(Oc2ccc(NC(=O)c3c[nH]cc(-c4ccc(F)cc4)c3=O)cc2F)c1Cl | 26.4 µM (active)
COc1cc(-c2nn(C3CCC(N4CCN(C(C)=O)CC4)CC3)c3ncnc(N)c23)ccc1NC(=O)c1cc2ccccc2n1C (centres undefined) | 2.35 µM (active)
Clc1cccc(-c2nnnn2Cc2cccnc2)c1Cl | inactive
CNC(=O)c1ccc(-c2cnc3ncc(Cc4ccc5ncccc5c4)n3n2)cc1F | inactive
CCNC(=O)Nc1ccc2ncc(Nc3ccc(C)cc3)nc2n1 | 4.69 µM (active)
COc1ccc2c(c1)CC[C@@H](CN(C)CC(=O)O)[C@H]2c1ccccc1 | 1.66 µM (active)
Cc1cn2cc(C(=O)N(C)CCO)cc(N[C@@H]3CCOc4cccc(C)c43)c2n1 | inactive
Cn1c(=O)n(-c2ccc(C(C)(C)C#N)cc2)c2c3cc(-c4cnc5ccccc5c4)ccc3ncc21 | 0.132 µM (active)
C=CC(=O)Nc1cccc(Oc2nc(Nc3ccc(N4CCN(C)CC4)cc3OC)ncc2Cl)c1 | 0.118 µM (active)
NC(=O)c1c(OCc2c(F)cc(Br)cc2F)nsc1NC(=O)NCCCCN1CCCC1 | 26.4 µM (active)
CC1(C)CC(=O)c2c(C(F)(F)F)nn(-c3ccc(C(N)=O)c(NC4CCC(OC(=O)CN)CC4)c3)c2C1 (centres undefined) | 0.148 µM (active)
C=CC(=O)Nc1cccc(Oc2nc(Nc3ccc(N4CCN(C)CC4)cc3)ncc2Cl)c1 | 5.9 µM (active)
Nc1cccc(-c2cc3c(Oc4cccc(O)c4)ncnc3[nH]2)c1 | 16.6 µM (active)
C[C@]12CC[C@H](O)CC1=CCC1C2CC[C@]2(C)C(n3cnc4ccccc43)=CCC12 (some centres undefined) | inactive
OCc1ccc(-c2ccc(-c3ccc(CO)s3)o2)s1 | 16.6 µM (active)
Clc1ccc2ncc(-c3cccc(NC4CNC4)n3)n2c1 | 14.8 µM (active)
Clc1cccc(-n2nnnc2NCc2ccccc2Oc2ccccn2)c1Cl | inactive
NCC(=O)Nc1ccc(-n2nc(C(F)(F)F)cc2-c2ccc3c(ccc4ccccc43)c2)cc1 | 18.7 µM (active)
NC(=O)c1cccc2cn(-c3ccc([C@@H]4CCCNC4)cc3)nc12 | inactive
